Drawing on PubChem BioAssay AID504336 (NMMLSC, 2011), this text covers GFP response relative to DMSO for 39 molecules.

Values joined by “and” are separate entries in the source; they are usually repeats but may differ in a detail not shown here. Identical values can stand only once. Active and inactive are the calls of the source.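 How the source made its calls: active means compounds whose GFP signal falls below 65% of the DMSO control level; inconclusive means fewer than 70 yeast cells counted in the well; inactive means the rest.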

This test can be described thus: TOR branch reporter RPL19A-GFP response – cell-based, S. cerevisiae, third cherry pick, flow cytometry, confirmation (AID 504336).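 Further: median GFP fluorescence of all gated yeast cells by flow cytometry; ratio of well median fluorescence to plate mean of DMSO wells with DMSO = 100%.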 As to conditions: S. cerevisiae RPL19A-GFP strain, 3 h, at 10 µM, stronger effect = lower value.
On to `C[n+]1cccc2c(Br)ccc([O-])c21`, for which the GFP response relative to DMSO is 101% (inactive).
The same measure for `O=C(Nc1ccc(-c2nc3ccccc3o2)cc1)c1cccnc1`: 101% (inactive).
For the molecule `Cn1c(NCCCO)nc2c(c1=O)C1(CCCCC1)Cc1ccccc1-2`, the GFP response relative to DMSO is 102% (inactive).
In the case of `Nc1[nH]c(=O)nc(Nc2ccccc2)c1N=O` it was 101% (inactive); in that of `CC(=O)Nc1ccc(-c2nc3cc(Cl)ccc3o2)cc1`, 99.3% (inactive); in that of `CNc1nc(C)c([N+](=O)[O-])c(Nc2ccc(OC)cc2)n1`, 102% (inactive).
In the case of `COc1cccc2c(O)cc(=O)n(C)c12` it was 99.6% (inactive); in that of `COc1cccc(N/C=C/C(=O)c2ccc(C)cc2)c1`, 103% (inactive); in that of `O=c1cc(C(F)(F)F)[nH]c2c(OC(F)(F)F)cccc12`, 101% (inactive).
`COc1ccccc1Nc1nc(NCCO)nc(N)c1[N+](=O)[O-]`: the GFP response relative to DMSO was 102% (inactive).
For the molecule `CC1=CN2C(=N)/C(=C/c3ccc([N+](=O)[O-])o3)C(=O)N=C2S1`, the GFP response relative to DMSO was 240% (inactive).
Take `COc1cccc2c(Cl)c(CCCl)c(C)nc12`: the GFP response relative to DMSO is 99.3% (inactive).
The same measure for `FC(F)Oc1cccc2cccnc12`: 95.4% (inactive); for `CCN(CC)C(=O)Oc1ccnc2cc(Cl)ccc12`: 103% (inactive).
For the molecule `O=C(Nc1ccccc1)O/N=C1/CCCc2occc21`, the GFP response relative to DMSO is 100% (inactive).
The same measure for `Oc1ccc(Cl)c2cccnc12`: 98% (inactive); for `Cc1ccc(Nc2cc(=O)[nH]c(=O)[nH]2)cc1C`: 96.5% (inactive).
For `CNc1cccc2c1C(=O)c1ccccc1C2=O`, the GFP response relative to DMSO is 102% (inactive).
As to `Cc1ccc(NC(=O)O/N=C2\CCCCC2c2ccc([N+](=O)[O-])cc2[N+](=O)[O-])cc1` (centres undefined), the GFP response relative to DMSO was 102% (inactive).
As for `CCCC(=O)Nn1cnc2c(c1=O)C1(CCCC1)Cc1ccccc1-2`, the GFP response relative to DMSO was 102% (inactive).
Consider `Cc1ccc(C)c(Nc2ncnc(N)c2[N+](=O)[O-])c1`, for which the GFP response relative to DMSO was 99.3% (inactive).
In the case of `CC(=O)Nn1cnc2c(c1=O)C1(CCCCC1)Cc1ccccc1-2` it was 99.1% (inactive).
For the molecule `O=C(O)c1ccc2cccc(O)c2n1`, the GFP response relative to DMSO is 102% (inactive).
For the molecule `CC(=O)NC(C)c1cc(Cl)c2cccnc2c1O` (centres undefined), the GFP response relative to DMSO is 99.1% (inactive).
In the case of `COc1ccccc1Nc1nc(NCC(C)C)nc(N)c1[N+](=O)[O-]`, the GFP response relative to DMSO was 102% (inactive).
For `O=C(O)c1ccc2cccnc2c1O`, the GFP response relative to DMSO is 100% (inactive).
The same measure for `CCOC(=O)CS(=O)(=O)c1nc(-c2ccccc2)cc(C(F)(F)F)n1`: 93.1% (inactive); for `Oc1c(Br)cc(Br)c2cccnc12`: 88.3% (inactive).
In the case of `COc1ccc(N/C=C/C(=O)c2ccc(Cl)cc2)cc1`, the GFP response relative to DMSO was 102% (inactive).
Take `COc1ccc(-c2cc(C(F)(F)F)nc(S(C)(=O)=O)n2)cc1OC`: the GFP response relative to DMSO is 99.6% (inactive) and 103% (inactive).
As to `Cc1cccc(C)c1Nc1ncnc(N)c1[N+](=O)[O-]`, the GFP response relative to DMSO is 98.5% (inactive).
In the case of `C=CCNc1nc(N)c([N+](=O)[O-])c(Nc2ccccc2OC)n1` it was 102% (inactive); in that of `Cn1cccc1C(=O)Nc1nc(-c2ccccn2)cs1`, 102% (inactive).
Regarding `O=C(Nc1ccccc1)O/N=C1\CCCCC1c1ccc([N+](=O)[O-])cc1[N+](=O)[O-]` (centres undefined), the GFP response relative to DMSO was 96.5% (inactive).
The same measure for `O=C(Nc1ccccc1Cl)ON=C1c2ccccc2-c2ccccc21`: 102% (inactive); for `O=C(Nc1cccc(Cl)c1)ON=C1c2ccccc2-c2ccccc21`: 102% (inactive).
In the case of `COc1ccccc1-c1cc(C(F)(F)F)nc(S(=O)(=O)CCCC(=O)NC(C)C)n1` it was 94.4% (inactive) and 99.1% (inactive); in that of `O=C(N/N=C/c1ccccc1F)c1cccc2ccccc12`, 100% (inactive).
The same measure for `O=C(O)c1ccccc1-c1ccccc1C(=O)Nc1ccc(-c2nc3cc(Cl)ccc3o2)cc1`: 98.5% (inactive).
